Only some compounds are listed: those with a hit (about 1.5% of all), similar ones and a draw of the others.
NadD inh: inhibitors of S. aureus NadD, primary screen, biochemical, colorimetric, uHTS; Nicotinate-nucleotide adenylyltransferase NadD (Staphylococcus aureus N315); purified NadD enzyme, colorimetric absorbance read-out; inhibition, % at 20 µM; actives 0.78% (n = 360,000); in the data active means inhibition above about 26%
Neddyl block: inhibitors of cullin neddylation, primary screen, biochemical, TR-FRET, uHTS, NAE and Ubc12; AID 651699, 2012; actives 0.58% (n = 360,000); inhibition, % at 25 µM; in the data active means inhibition above about 36%
Target sequence (P61081 whole entry, looked up): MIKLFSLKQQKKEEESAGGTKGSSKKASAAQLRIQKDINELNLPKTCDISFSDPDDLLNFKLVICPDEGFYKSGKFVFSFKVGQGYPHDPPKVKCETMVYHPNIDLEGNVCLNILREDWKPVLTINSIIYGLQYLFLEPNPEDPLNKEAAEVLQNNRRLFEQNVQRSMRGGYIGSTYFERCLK
Target sequence (Q13564 whole entry, looked up): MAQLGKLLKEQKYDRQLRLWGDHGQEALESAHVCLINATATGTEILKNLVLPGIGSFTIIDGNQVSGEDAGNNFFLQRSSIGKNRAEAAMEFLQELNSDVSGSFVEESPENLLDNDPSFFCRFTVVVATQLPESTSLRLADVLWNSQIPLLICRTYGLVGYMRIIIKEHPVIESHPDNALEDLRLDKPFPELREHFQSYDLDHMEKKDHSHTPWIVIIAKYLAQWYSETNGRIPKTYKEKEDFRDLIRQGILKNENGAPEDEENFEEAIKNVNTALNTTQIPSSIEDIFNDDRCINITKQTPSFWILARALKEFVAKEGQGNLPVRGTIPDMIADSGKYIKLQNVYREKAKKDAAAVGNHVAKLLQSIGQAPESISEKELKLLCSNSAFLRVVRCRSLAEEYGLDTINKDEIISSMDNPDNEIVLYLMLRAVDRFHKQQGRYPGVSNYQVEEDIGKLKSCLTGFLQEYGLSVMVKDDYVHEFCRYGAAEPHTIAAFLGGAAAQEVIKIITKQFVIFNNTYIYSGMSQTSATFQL
NPR1 activator: GC-A stimulated cGMP production enhancers – HEK293 GC-A cells, cGMP TR-FRET, EC30 ANP, primary screen; Atrial natriuretic peptide receptor 1 (Homo sapiens), P16066; 0% at EC30 ANP, 100% saturating ANP; activation, % at 10 µM; actives 0.14% (n = 370,000); AID 1671463, 2021; in the data active means activation above about 40%
GC-B act: human GC-B receptor activators, primary screen, HEK293 GC-B cells, cGMP TR-FRET, EC30 CNP. Atrial natriuretic peptide receptor 2 (Homo sapiens), P20594. 0% at EC30 CNP, 100% saturating CNP. activation, % at 10 µM. actives 0.11% (n = 370,000). AID 1920062, 2024;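 active means activation at 10 µM reaching about 35% in either raw or pattern-adjusted values, limit read from the data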
Neddyl inh conf: blockade of NEDD8 conjugation to cullin – biochemical, TR-FRET, single concentration, confirmation; shares compounds with Neddyl block; TR-FRET cullin neddylation biochemical assay; calls only at 25 µM; actives 13% (n = 1,800); in the data active means inhibition above about 40%;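 further: neddylation substrate is the cullin 1 ring ligase complex with SKP2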
Numbers stand for hits; n = inactive; x = no result given; + = active, no number.

SMILES | NadD inh | Neddyl block | NPR1 activator | GC-B act | Neddyl inh conf
O=C(Nc1nc2ncccn2c1-c1ccccc1)c1ccc(F)cc1 | x | x | n | n | x
O=C(Nc1ccc2nc(-c3ccco3)[nH]c2c1)c1cccs1 | n | 45 | n | n | n
COc1ccc(OC)c(CN2C(=O)CSCCC2(C)c2nnnn2C2CCCC2)c1 (configuration not stated) | x | x | n | n | x
CCN(CC)C(=O)CC[C@H]1CC[C@]2(CCCN(C(=O)c3ccc4ccccc4n3)C2)O1 | x | x | n | n | x
CC(C)(C)c1ccc(-c2n[nH]c(=S)n2Cc2ccccc2)cc1 | n | n | n | n | x
CN(C(=O)[C@@H](C1CC1)[C@@H](O)c1ccc2ccccc2c1)c1ccccc1 | x | x | n | n | x
Cc1ccc(C)c(N2CCN(S(=O)(=O)c3ccc4[nH]c(=O)ccc4c3)CC2)c1 | n | n | n | n | x
Cc1nc2c(C(=O)N3CCN(c4ccccn4)CC3)cnn2c(C)c1Cc1cccc(Cl)c1 | n | 44.8 | n | n | n
COC(=O)CSc1ccc2c(N)c(C(=O)OC)sc2c1 | n | 51 | n | n | +
c1ccc(-c2cccc(CNc3nc(-c4ccccn4)nnc3-c3ccccc3)c2)cc1 | x | x | n | n | x
O=C(Nc1nc2ncccn2c1-c1ccc(C(F)(F)F)cc1)c1ccc(F)cc1 | x | x | n | n | x
COc1cccc(NC(=O)C/C(C)=N/NC(=O)c2ccccc2Cl)c1 | n | n | n | n | x
N#Cc1ncc(-c2ccc3c(c2)OCCOCCOCCOCCO3)nc1C#N | n | 38 | n | n | n
CN(Cc1ccco1)C(=O)CN1C(=O)C2(OCCCO2)c2ccccc21 | x | x | n | n | x
CC(COc1cccc(C#N)c1)CN1CCC(C(O)(c2ccccc2)c2ccccc2)CC1 (configuration not stated) | x | x | n | n | x
COc1cccc(OC)c1-c1nnc(-c2cn(C)c3ccccc23)o1 | n | 45 | n | n | n
COCc1cc(C)nc(NC2CC(C)(C)NC(C)(C)C2)c1C#N | n | 40.9 | n | n | +
Cc1cccc(N=C2NC(=O)/C(=C/c3cccn3C)S2)c1C | n | n | n | n | x
Cc1ccn2cc(-c3cccc(NS(C)(=O)=O)c3)nc2c1 | n | 44 | n | n | n
O=[N+]([O-])c1cc(-c2ccc(C(=S)N3CCOCC3)o2)ccc1Cl | n | n | n | n | x
O=S(=O)([N-]c1nc2ccccc2nc1-n1cc[n+](Cc2ccccc2)c1)c1ccccc1 | n | 37 | n | n | +
Cc1cc(C)c2nc(N3CCN(C)CC3)c(C#N)cc2c1 | n | 42.0 | n | n | n
CCC/C(=C1/c2ccccc2C(=O)N1c1ccccc1)c1ccc2[nH]ccc2c1 | n | 44 | n | n | n
Cc1ccc(S(=O)(=O)N2CC[C@@]3(Cc4ccccc4)Cc4ccccc4C[C@@H]23)cc1 | x | x | n | n | x
CC(C)CN1C(=O)N2CCc3ccccc3C2CS1(=O)=O (configuration not stated) | x | x | n | n | x
SMILES | NadD inh | Neddyl block | NPR1 activator | GC-B act | Neddyl inh conf
CCOC(=O)CSc1nc2ccccc2c(=O)n1Cc1ccco1 | n | n | n | n | x
NCCCCc1ccc2ccc3cccc4ccc1c2c34 | n | 51.5 | n | n | n
O=C1CN(C(=O)C2CCCCC2)C=CN1CCc1ccccc1Br | x | x | n | n | x
CCN(CC)c1cc(C)c2cc(NC(=O)CNC(C)=O)ccc2n1 | n | 42.8 | n | n | +
COc1cc(NC(C)=O)ccc1-c1cc2ccccc2oc1=O | n | 42 | n | n | n
CN1CCCCc2c1nc1c(c2N)CCCC1 | n | 38.5 | n | n | n
O=C(c1ccc2c(=O)n(Cc3ccc4c(c3)OCO4)c(=S)[nH]c2c1)N1CCCCC1 | n | n | n | n | x
CCCOc1ccc(-c2nc(C#N)c(N3CCN(CC)CC3)o2)cc1 | n | x | n | n | x
CCN(CC)CCCN(Cc1cc2cc3c(cc2[nH]c1=O)OCO3)C(=S)NCCCN(C)C | n | 43.7 | n | n | n
Cn1c(-c2ccc(Cl)cc2)ccc(C#N)c1=O | n | n | n | n | x
CCCOc1ccc(-c2nc(C#N)c(N3CCc4ccccc4C3)o2)cc1 | n | 49.1 | n | n | n
CCCCN(C)C(=O)CSc1nnc(-c2cc(OC)c(OC)c(OC)c2)o1 | x | x | n | n | x
COc1ccc(CNC(=S)Nc2cc(OC)ccc2OC)cc1 | n | n | 40 | n | x
O=[n+]1cc(-c2cc3ccccc3o2)n([O-])c2c1CCCC2 | n | 44.2 | n | n | n
COc1ccc(OC)c(/C=C/C(=O)OCC(=O)NCc2ccccc2)c1 | n | x | n | n | x
Cc1cc(C(=O)N/N=C/c2sc(N3CCOCC3)nc2-c2ccccc2)c(C)o1 | n | n | n | n | x
COc1ccc2[nH]c(=O)c(CN(Cc3nnnn3Cc3ccc(F)cc3)CC3CCCO3)cc2c1 (configuration not stated) | n | 45.7 | n | n | n
Cc1noc(/C=C/c2ccco2)c1S(=O)(=O)N1CCC(C(=O)N2CCc3ccccc3C2)CC1 | 47 | n | x | x | x
COc1ccc(NC(=O)c2sc3ncnc(N4CCN(c5ccccn5)CC4)c3c2C)cc1Cl | n | n | n | n | x
COc1cc2ccccc2cc1C(=O)OCC(=O)N(CC(C)C)c1c(N)n(Cc2ccccc2)c(=O)[nH]c1=O | n | 47 | n | n | n
COCc1cn(-c2ccc3c(c2)[C@]2(CC(=O)N(C)C2c2ccccc2)C(=O)N3CC(C)C)nn1 (some centres not stated) | x | x | n | n | x
CCN(CC)S(=O)(=O)c1ccc(Cl)c(NC(=O)COC(=O)/C=C/c2ccc(O)c(OC)c2)c1 | n | 40 | n | n | n
Cc1ccccc1Cn1nc(C)c(NC(=O)c2cc3nc(-c4ccco4)cc(C(F)(F)F)n3n2)c1C | n | 42 | n | n | n
C=CCN1[C@@H](CC(C)C)COc2cc(F)ccc2S1(=O)=O | x | x | n | n | x
O=[N+]([O-])c1cc(/C=N/NC(=S)Nc2ccccc2Cl)ccc1Cl | n | n | 57.8 | n | x
SMILES | NadD inh | Neddyl block | NPR1 activator | GC-B act | Neddyl inh conf
CCOc1ccc(CCN2C(=O)C(=O)N([C@@H](CC(C)C)CN3CCC[C@@H]3CN3C(=O)C(=O)NC[C@@H]3Cc3ccccc3)C[C@@H]2Cc2ccc(O)cc2)cc1 | n | n | n | n | x
COC(=O)C1CN(CCc2ccccc2)CCS(=O)(=O)N1Cc1ccc(C)cc1 (configuration not stated) | x | x | n | n | x
Cc1ccc(S(=O)(=O)Nc2ccc(-c3cn4ccc(C)cc4n3)cc2)cc1 | n | 41 | n | n | n
O=S1(=O)Nc2c(ccc3cccnc23)-c2ccccc21 | n | 52 | x | x | x
COc1ccc(-c2[nH]c(-c3ccc(C(=O)O)cc3)nc2-c2ccccc2)cc1 | n | x | n | n | x
O=C(O)Cn1c(-c2ccccc2)nc2ccccc21 | n | n | n | n | x
Cc1ccc(-c2cc3nc(-c4ccccc4)cc(N)n3n2)cc1 | n | 44.5 | n | n | n

Bioassay records deposited in PubChem by Sanford-Burnham Center for Chemical Genomics.
